Key:
[1] = system: Botulinum neurotoxin type F light chain protease (Clostridium botulinum); assay: Clostridium botulinum type F light chain protease inhibitors, microsphere substrate cleavage, validation (AID 588459); settings: multiplex microsphere protease substrate cleavage assay, flow cytometry; at 10 µM; active compounds read high
[2] = target: Botulinum neurotoxin type A (Clostridium botulinum) (UniProt P0DPI0); assay: BoNT/A light chain protease inhibitors, biochemical, multiplex microsphere flow cytometry, validation set (AID 588460); settings: at 10 µM, active compounds read high
[3] = target: Lethal factor (Bacillus anthracis) (UniProt P15917); assay: Bacillus anthracis lethal factor inhibition, microsphere flow cytometry protease assay, validation at 10 µM (AID 588461); settings: multiplex microsphere protease cleavage assay, active compounds read high

Measured: inhibition

Cc1nc2ccccn2c(=O)c1CCN1CCC(C(=O)c2ccc(F)cc2)CC1
inactive: [1] 1.5% | [2] 0.8% | [3] -0.4%

COc1ccc(C2NC(=O)c3ccccc3O2)c(OC)c1OC (stereo not drawn)
inactive: [1] -2.1% | [2] -0.5% | [3] 2.9%

Cc1cccc2c(=O)n3c(nc12)CCCCC3
inactive: [1] 0.4% | [2] -1.4% | [3] -10.4%

C[C@]12CCC(=O)C=C1CC[C@@H]1[C@@H]2[C@@H](O)C[C@@]2(C)[C@H]1CC[C@]2(O)C(=O)COC(=O)CCC(=O)O
inactive: [1] 1.7% | [2] -2.4% | [3] -8%

Cn1nc(-c2ccccn2)nc2c(=O)n(C)c(=O)nc1-2
inactive: [1] -0.9% | [2] 2.9% | [3] -13%

N=C(N)c1ccc(OCCCCCOc2ccc(C(=N)N)cc2)cc1
inactive: [1] 0.7% | [2] -1.6% | [3] -2.7%

Cc1c(O)c(=O)ccn1C
inactive: [1] 3.3% | [2] -1% | [3] 0.9%

CC(C)=CCC/C(C)=C/CC/C(C)=C/CC/C(C)=C/CC1=C(C)C(=O)c2ccccc2C1=O
inactive: [1] -4.8% | [2] -0.7% | [3] -3%

O=C(c1cccnc1)N1N=C(C2CC2)CC1(O)C(F)(F)F (stereo not drawn)
inactive: [1] 2% | [2] 1% | [3] 4.2%

Cc1cccc(Nc2ccccc2C(=O)O)c1C
inactive: [1] -3.6% | [2] -1.1% | [3] -6%

OC(COCc1ccccc1)CN1CCN(Cc2ccc3c(c2)OCO3)CC1 (stereo not drawn)
inactive: [1] 0.6% | [2] 0.3% | [3] 2.8%

CC1(C)CC(C(CC(=O)N2CCCC2)Cc2ccccc2)CCO1 (stereo not drawn)
inactive: [1] -0.7% | [2] 0.6% | [3] 3.1%

Cc1nc(N)nc2c1CCCC2
inactive: [1] 2.4% | [2] 1.2% | [3] 4.9%

CC(C)(C)OC(=O)COc1cc(OCC(=O)OC(C)(C)C)c2c(=O)cc(-c3ccccc3)oc2c1
inactive: [1] 1.4% | [2] 0.8% | [3] -7.2%

O=C1OC(c2ccccc2)=C/C1=C/c1cccs1
inactive: [1] 6.4% | [2] 1.5% | [3] 0.7%

COC(=O)c1ccccc1NC(=O)NCc1ccccc1
inactive: [1] 2.7% | [2] 0.1% | [3] 0.8%

CN1CCN(CC/C=C2/c3ccccc3Sc3ccc(S(=O)(=O)N(C)C)cc32)CC1
inactive: [1] 3.2% | [2] 0.9% | [3] 0%

Cc1cc(C(=O)Nc2ccccc2C(=O)N2CCCCC2)ccc1[N+](=O)[O-]
inactive: [1] 2.8% | [2] 2.4% | [3] -0.1%

O=C(NC(=S)Nc1nc(-c2ccccc2)cs1)c1ccco1
inactive: [1] 4.3% | [2] -0.2% | [3] -0.3%

COc1ccc(CN2CCC(=O)NC2=O)cc1
inactive: [1] -2.3% | [2] -0.1% | [3] -3.5%

COc1ccc(S(=O)(=O)N2CCN(C(=O)COc3ccc4c(C)cc(=O)oc4c3)CC2)cc1
inactive: [1] 2.4% | [2] 0.1% | [3] -0.8%

COc1cc2cc(C(=O)O)[nH]c2c(OC)c1OC
inactive: [1] 0.5% | [2] -0.4% | [3] -3.8%

CC(C)C[C@H]1C(=O)N2CCC[C@H]2[C@]2(O)O[C@](NC(=O)[C@@H]3C=C4c5cccc6[nH]c(Br)c(c56)CC4N(C)C3)(C(C)C)C(=O)N12 (stereo partly drawn)
inactive: [1] 5.1% | [2] 1.3% | [3] -5.6%

OC(CCN1CCCCC1)(c1ccccc1)c1ccccc1
inactive: [1] 0.9% | [2] 0.5% | [3] -0.2%

Cc1ccc2occ(C(=O)c3ccco3)c(=O)c2c1
inactive: [1] 1.1% | [2] -0.5% | [3] 2.6%

CC(NCCc1ccc(O)cc1)C(O)c1ccc(O)cc1 (stereo not drawn)
inactive: [1] 1.6% | [2] -0.5% | [3] -3.1%

CCOc1ccc2[nH]c3c(=O)n(CCc4ccc(OC)cc4)cnc3c2c1
inactive: [1] 1.7% | [2] 2% | [3] 0.2%

COc1cc(NC(=O)COc2ccccc2)c(OC)cc1NC(C)=O
inactive: [1] -2.2% | [2] 1.2% | [3] -8.3%

COc1ccc(C2C3=C(OC(C)=O)c4ccccc4C3=Nc3c2c(=O)n(C)c(=O)n3C)cc1 (stereo not drawn)
inactive: [1] 4% | [2] 0.1% | [3] 2.9%

CCOC(=O)COc1ccc2c(=O)c(-c3ccccc3)coc2c1
inactive: [1] -1.6% | [2] 1.3% | [3] 1%

COc1cc(C=NCC2OCCc3ccccc32)cc(OC)c1 (stereo not drawn)
inactive: [1] 5.8% | [2] 0.3% | [3] 3.3%

Cc1cccc(-c2ncc(CN3CCN(CC(C)C)C(CCO)C3)cn2)c1 (stereo not drawn)
inactive: [1] 2.6% | [2] 0.9% | [3] 0.4%

COc1cc(OC)cc(C(C)=O)c1
inactive: [1] -1.9% | [2] -1.3% | [3] -0.1%

CCOC(=O)c1ccc(N2C(=O)C(CC(=O)NC)N(CCc3ccc(OC)c(OC)c3)C2=S)cc1 (stereo not drawn)
inactive: [1] -0.6% | [2] -0.4% | [3] -10.1%

O=C1N[C@@H](Cc2cnc[nH]2)C(=O)N2CCC[C@@H]12
inactive: [1] 1.2% | [2] 0.3% | [3] -5.3%

CCC(CO)NCCNC(CC)CO (stereo not drawn)
inactive: [1] 0.2% | [2] 1.5% | [3] -0.2%

O=c1cc(-c2ccccc2)oc2cc(OCc3ccccc3)cc(O)c12
inactive: [1] -0.8% | [2] -0.6% | [3] -4.8%

N/C(=N\OC(=O)/C=C/c1ccccc1)c1ccc(Br)cc1
inactive: [1] -3.1% | [2] -0.1% | [3] 2.5%

O=C(NCCO)c1ccc2[nH]c3ccccc3c2c1
inactive: [1] 0.6% | [2] 0.1% | [3] 5.3%

CCc1cc(C(N)=S)ccn1
inactive: [1] 1.9% | [2] 0.9% | [3] -2.7%

CC1/C(=C\c2ccc(Cl)cc2)C(=O)C2CC1C2(C)C (stereo not drawn)
inactive: [1] 5.2% | [2] 0.2% | [3] -9.7%

Cc1ccc(S(=O)(=O)NC(C(=O)Oc2ccc3c(C(F)(F)F)cc(=O)oc3c2)c2ccccc2)cc1 (stereo not drawn)
inactive: [1] 1.6% | [2] 1.4% | [3] -1.3%

COc1ccc2[nH]cc(C(=O)CCl)c2c1
inactive: [1] -3.7% | [2] -1.3% | [3] -5.3%

COC(=O)[C@@H](N)CS
inactive: [1] 2.1% | [2] -1.9% | [3] -1.2%

O=[N+]([O-])c1cccc2cn[nH]c12
inactive: [1] 6.9% | [2] 3% | [3] 6.3%

O=C(c1ccccc1)N1CCN(C(=O)c2ccccc2)CC1
inactive: [1] -0.3% | [2] -0.7% | [3] -0.8%

CCc1ccc2oc(=O)cc(CN3CCC(C)CC3)c2c1
inactive: [1] 5.5% | [2] 0.8% | [3] 1.4%

COc1ccc(C(=O)Nc2ccccc2C(=O)NC(Cc2c[nH]c3ccccc23)C(=O)O)cc1 (stereo not drawn)
inactive: [1] -0.8% | [2] 0.5% | [3] 0%

CCC(=O)c1ccc(O)cc1
inactive: [1] 1.2% | [2] -0.4% | [3] -1.2%

Nc1ccc(N=Nc2ccccc2)c(N)n1
inactive: [1] -2% | [2] -0.2% | [3] -0.6%

CC(C)NS(=O)(=O)c1ccc(OCC(=O)Nc2cccc(F)c2)cc1
inactive: [1] -3.9% | [2] -0.3% | [3] -0.8%

COc1cc2oc(-c3ccc(O)cc3)cc(=O)c2c(OC)c1O
inactive: [1] -1.9% | [2] -0.3% | [3] -2.3%

CCSc1nc(O)c(C2OC(=O)c3c2ccc(OC)c3OC)c(=O)n1CC (stereo not drawn)
inactive: [1] -0.7% | [2] 0.5% | [3] -2.4%

Cc1ccc(C2CC(=O)C(C=NCCN3CCN(C(=S)Nc4ccccc4)CC3)=C(O)C2)cc1 (stereo not drawn)
inactive: [1] -0.8% | [2] 0.1% | [3] 5.4%

COc1ccc(CCNC(=O)c2ccc(Cl)cc2)cc1OC
inactive: [1] 0.6% | [2] -1.4% | [3] -4.6%

Cc1ccc2nc(NC3=NC(CC(=O)O)C(=O)N3)nc(C)c2c1 (stereo not drawn)
inactive: [1] -1.7% | [2] -1% | [3] -4.8%
